Experimental data reported in ChEMBL document CHEMBL4296182, “CO-ADD screening of NIH NCI Diversity Set V”.
For part of these data: Measured potencies and affinities stand elsewhere.

How the values were obtained:
Staphylococcus aureus = assay: Antibacterial activity against Staphylococcus aureus MRSA ATCC 43300 (CO-ADD:GP_020); MIC in CAMBH media using NBS plates, by Resazurin F(560/590); type: functional; settings: Concentration 20 uM, ASSAY_TEST Inhibition of Bacterial Growth, detection method Resazurin, Fluorescence (ex560/em590), MEDIA CAMHB, plate type 384well, CORNING #3640, time 18 hr
Acinetobacter baumannii = assay: Antibacterial activity against Acinetobacter baumannii ATCC 19606 (CO-ADD:GN_034); MIC in CAMBH media using NBS plates, by Resazurin F(560/590); type: functional; settings: Concentration 20 uM, ASSAY_TEST Inhibition of Bacterial Growth, detection method Resazurin, Fluorescence (ex560/em590), MEDIA CAMHB, plate type 384well, CORNING #3640, time 18 hr
Escherichia coli = assay: Antibacterial activity against Escherichia coli ATCC 25922 (CO-ADD:GN_001); MIC in CAMBH media using NBS plates, by Resazurin F(560/590); type: functional; settings: Concentration 20 uM, ASSAY_TEST Inhibition of Bacterial Growth, detection method Resazurin, Fluorescence (ex560/em590), MEDIA CAMHB, plate type 384well, CORNING #3640, time 18 hr
Klebsiella pneumoniae = settings: Concentration 20 uM; ASSAY_TEST Inhibition of Bacterial Growth; detection method Absorption (OD600); MEDIA CAMHB; plate type 384well; NBS; CORNING #3640; time 18 hr
Candida albicans = settings: 20 µM
Cryptococcus neoformans = settings: Concentration 20 uM; ASSAY_TEST Inhibition of Fungal Growth; detection method Resazurin; Absorption (OD600-OD570); plate type 384well; NBS; CORNING #3640

| SMILES | Inhibition (Staphylococcus aureus) [%] | Inhibition (Acinetobacter baumannii) [%] | Inhibition (Escherichia coli) [%] | Inhibition (Klebsiella pneumoniae) [%] | Inhibition (Candida albicans) [%] | Inhibition (Cryptococcus neoformans) [%] |
| --- | --- | --- | --- | --- | --- | --- |
| CC1=CC(C)(C(Cl)(Cl)Cl)C(C)=C/C1=N/O (stereo not given) | 1.65 | -20.29 | 8.83 | 12.76 | 4.85 | -11.97 |
| COc1cc2c(=O)n3c4c(cccc4c2cc1OC)CC3 | 9.4 | -8.34 | 13.88 | 1.26 | 1.37 | -14.32 |
| O=C(NN1CCCCC1)NN1CCCCC1 | 9.98 | 7.95 | 2.92 | -4.05 | 1.96 | -2.31 |
| CC1(CN2CCCC2)CCC(NC(=O)C(c2ccccc2)c2ccccc2)C(C)(C)O1 (stereo not given) | 23.4 | 6.65 | 12.21 | 18.43 | 0.1 | -5.78 |
| Cc1ccc(C(C)C)cc1NC(=O)Nc1ccc([N+](=O)[O-])cc1 | 19.7 | 7.88 | -5.77 | 22.27 | 8.72 | -7.56 |
| O=C(Nc1ccc(Cl)c(Cl)c1)c1ccc(Cl)c(Cl)c1 | 18.37 | 5.32 | 2.55 | 6.19 | -2.44 | -2.12 |
| COc1cc(/N=N/c2ccccc2C(=O)O)ccc1O | 46.16 | -0.55 | 0.38 | 12.27 | -1.22 | 3.74 |
| O=C(O)c1ccccc1-n1c2ccccc2c2ccccc21 | 10.38 | 6.58 | 7.31 | 10.24 | 4.15 | -5.74 |
| c1ccc(-c2nc[nH]c2-c2ccccc2)cc1 | 15.79 | -13.75 | 11.94 | 6.07 | -1.64 | -10.72 |
| C[C@]12CC[C@@H]3c4ccc(OCC(=O)O)cc4CC[C@H]3[C@@H]1CCC2=O | 9.17 | -16.81 | 9.71 | 8.63 | 3.7 | -16.24 |
| COc1cc(S(N)(=O)=O)c(OC)cc1N | 4.84 | -10.8 | 11.54 | 5.18 | 1.19 | -0.85 |
| COc1ccc(/N=C\c2c(O)ccc3c2oc2cc(Cl)c(O)c(Cl)c23)cc1 | -3.23 | 0.5 | -4.89 | 17.64 | 2.89 | -10.03 |
| Clc1ccccc1/C=C/c1ccnc2ccccc12 | 12.2 | 3.17 | 1.57 | 12.59 | 30.4 | -3.47 |
| Cc1cccc(C)c1NC(=O)Nc1ccc(S(N)(=O)=O)cc1 | -3.68 | 5.47 | 8.39 | 5.63 | 0.87 | -12.09 |
| COc1ccc(/C(C#N)=C/c2cccnc2)cc1 | 17.02 | -13.68 | 11.08 | 6.19 | 11.3 | -16.52 |
| O=C(O)/C=C/C(=O)N1Cc2cc3ccccc3nc2C1 | 3.21 | -0.11 | -4.23 | 9.8 | 1.99 | -3.38 |
| Cc1cc(N2CCN(C)CC2)n2nc(-c3ccc(Cl)cc3)nc2n1 | 10.15 | 8.53 | 12.12 | 20.83 | 5.91 | -6.75 |
| CN1CCN(C(=O)Nc2ccc([N+](=O)[O-])cc2)CC1 | 7.33 | 6.21 | 0.54 | 6.75 | 1.28 | -7.02 |
| COc1ccc([N+](=O)[O-])cc1NS(=O)(=O)c1ccc(C)cc1 | 7.11 | 4.99 | 7.35 | 9.82 | 5.66 | -6.48 |
| Nc1nc(O)c2nn(-c3ccccc3)nc2n1 | 7.59 | -13.43 | 5.48 | 0.39 | -3.03 | 29.86 |
| CCN1CCC(Nc2ccnc3cc(Cl)ccc23)CC1 | 11.96 | -0.07 | -4.98 | 16.53 | 2.51 | -6.53 |
| CC(C)c1cc(C(C)C)n2nc(N)nc2n1 | 6.67 | 8.95 | 5.1 | 0.39 | -0.42 | -7.51 |
| CC1=C(C#N)C(C)(C)C(C#N)=C(C)N1 | 13.81 | -13.23 | 8.21 | 8.84 | 0.55 | -14.16 |
| O=C(O)c1ccc(OCCOc2ccccc2)cc1 | -1.13 | -7.25 | 7.53 | 15.54 | 7.45 | -11.92 |
| CCOCCc1c(O)nc(SC)nc1O | -2.52 | -10.74 | 0.79 | 7.34 | 2.01 | -12.26 |

| SMILES | Inhibition (Staphylococcus aureus) [%] | Inhibition (Acinetobacter baumannii) [%] | Inhibition (Escherichia coli) [%] | Inhibition (Klebsiella pneumoniae) [%] | Inhibition (Candida albicans) [%] | Inhibition (Cryptococcus neoformans) [%] |
| --- | --- | --- | --- | --- | --- | --- |
| c1ccc2c(c1)Nc1ccncc1S2 | 6.69 | -7.03 | 3.1 | 3.6 | 2.27 | -9.93 |
| O=c1cc(-c2ccccc2)oc2ccc(O)cc12 [6-HYDROXYFLAVONE] | -4.33 | -2.45 | -5.6 | 8.45 | 7.78 | -10.88 |
| Cc1ccc(-n2nnnc2-c2cccnc2)cc1 | 21.74 | -2.15 | 12.35 | 4.8 | -0.65 | -9.13 |
| CN(c1cccnc1)c1[nH]cnc2nncc1-2 | -13.03 | -4.86 | -0.96 | -0.91 | 0.07 | -5.56 |
| Sc1cnnc2ccccc12 | -0.57 | -12.95 | -15.13 | 9.37 | 6.56 | 22.39 |
| O=C1C2C3C=CC(O3)C2C(=O)N1Nc1ccccc1 (stereo not given) | -4 | 10.94 | -0.67 | 8.39 | 1.05 | -2.5 |
| CCCCCCC(C)OC(=O)c1ccccc1C(=O)O (stereo not given) | 12.97 | -3.64 | -2.32 | 24.05 | 18.6 | -16.02 |
| Cc1cc(S)nc(S)n1 | 19.64 | -5.84 | 8.34 | 8.54 | -0.64 | -0.35 |
| O=c1c(O)cccc2cc(O)c(O)c(O)c12 [PURPUROGALLIN] | -28.9 | 1.69 | 13.14 | 21.3 | 53.6 | -25.98 |
| O=C(c1ccc(Cl)nc1)c1cccs1 | -3.15 | 14.95 | -2.66 | 4.42 | 2.35 | -1.99 |
| Cc1ccc(NC(=O)N2CCCCC2)cc1[N+](=O)[O-] | 0.24 | -10.39 | 3.85 | 3.41 | 6.56 | -11.71 |
| O=C1c2ccccc2C(O)(c2ccccc2)N1c1ccncc1 (stereo not given) | 8.72 | -12.43 | 4.92 | 13.13 | 2.44 | -3.79 |
| CC(C)(C)C(=O)/C=C/c1ccc(Oc2ccccc2)cc1 | 7.11 | -6.09 | -4.94 | 20.89 | 4.03 | -10.02 |
| CCCCc1c(C)nc(S)nc1O | 16.17 | -14.45 | 9.4 | 7.26 | 2.04 | -3.51 |
| CC12C(=O)N(c3nccs3)C(=O)C1(C)C1CCC2O1 (stereo not given) | 6.57 | 6.5 | 7.81 | 14.08 | 2.65 | -13.24 |
| O=C1c2cccc(Oc3ccccc3)c2C(=O)c2cccc(Oc3ccccc3)c21 | 12.36 | 6.18 | -1.53 | 10.6 | 2.19 | -5.27 |
| OCc1cc(O)c(CO)nn1 | -17.8 | -1.67 | -7.33 | 4.1 | -0.36 | 1.1 |
| NC(=O)Oc1cccc(OC(N)=O)c1 | 9.68 | -13.95 | 4.31 | 5.21 | 2.21 | -9.78 |
| O=C(NC(=S)Nc1cc(Cl)ccc1O)c1cccc(Br)c1 | 15.1 | 1.75 | -0.44 | 14.73 | -2.09 | -0.86 |
| N#CC1=C(Nc2ccccc2Cl)SC(c2ccncc2)NC1=O (stereo not given) | -1.66 | 6.04 | -3.11 | 12.56 | 4.49 | -0.15 |
| CC(C)(C)NC1=NCCNC(c2ccccc2)=C1.CS(=O)(=O)O | -3.88 | 8.25 | 7 | 11.55 | 1.18 | -14.32 |
| COc1cc(C(O)c2nc3ccccc3s2)cc(OC)c1OC (stereo not given) | 9.75 | -15.16 | 6.66 | 12.12 | 9.5 | -12.06 |
| Oc1cccc2cnccc12 | -5.81 | 3.26 | 3.71 | 12.61 | 1 | 3.35 |
| O=C(Nc1ccc(O)c(C(=O)O)c1)Oc1ccccc1 | 5.63 | 12.9 | -6.34 | 11.35 | 5.9 | -2.46 |
| O=C(Nc1ccc(Nc2ccncc2)cc1)c1ccc([N+](=O)[O-])cc1 | -5.06 | 12.27 | 7.64 | 10.28 | 3.08 | -7.15 |
